From PubChem BioAssay AID1159580 (chemical genetic matrix, 2015)
Several values for one entry are separate records, joined by “and”; a condition that tells them apart may be missing. Equal entries are not always repeated. In all, about 5,500 compounds went through this assay and about 2,000 (36%) were called active. Not shown: some 18% with an inconclusive outcome. Cut-off read from the data, not from the text of the source: active = normalized growth mostly below about 0.91 (no sharp cut-off); inconclusive = no clear call, values can overlap the other calls; inactive = mostly above about 0.92. Some of the results follow.

Experiment: chemical genetic growth profiling, strain panel (AID 1159580);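 note: tested at 20 µM; growth read once vehicle control cultures reached saturation at 30 °C; 1 = growth at the plate median or of vehicle wells; lower values mean less growth of the strain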
Details: S. cerevisiae deletion strains, growth OD

Measured: normalized growth

O=C(c1ccccc1)c1ccc2n1CCC2C(=O)O (stereo not drawn)
inactive: locus YAL013W, strain DEP1, hits give low values 0.993 | locus YAL021C, strain ccr4, hits give low values 0.98 | locus YAL026C, strain drs2, hits give low values 0.983 | locus YAL030W, strain snc1, hits give low values 0.978 | locus YAL040C, strain CLN3, hits give low values 1.01 | locus YBL061C, strain skt5, hits give low values 1.01 | locus YBR009C, strain hhf1, hits give low values 0.991 | locus YBR021W, strain FUR4, hits give low values 0.988 | locus YBR023C, strain chs3, hits give low values 1.01 | locus YBR171W, strain sec66, hits give low values 0.994 | locus YBR229C, strain ROT2, hits give low values 1.01 | locus YBR231C, strain swc5, hits give low values 1.01 | locus YBR279W, strain paf1, hits give low values 1.01 | locus YCL011C, strain gbp2, hits give low values 0.974 | locus YCL016C, strain dcc1, hits give low values 0.995 | locus YCL029C, strain bik1, hits give low values 0.956 | locus YCL061C, strain MRC1 (second series), hits give low values 1.02 | locus YCL069W, strain vba3, hits give low values 0.979 | locus YCR088W, strain abp1, hits give low values 1.01 | locus YDL005C, strain med2, hits give low values 0.967 | locus YDL035C, strain GPR1, hits give low values 0.987 | locus YDL040C, strain nat1, hits give low values 0.997 | locus YDL074C, strain BRE1, hits give low values 1.05 | locus YDL101C, strain DUN1, hits give low values 1 | locus YDL134C, strain PPH21, hits give low values 0.988 | locus YDL185W, strain tfp1, hits give low values 0.958 | locus YDL192W, strain arf1, hits give low values 0.968 | locus YDR001C, strain nth1, hits give low values 0.968 | locus YDR069C, strain doa4, hits give low values 1.01 | locus YDR101C, strain arx1, hits give low values 1.01 | locus YDR137W, strain rgp1, hits give low values 0.945 | locus YDR150W, strain NUM1, hits give low values 0.994 and 1.01 | locus YDR159W, strain sac3, hits give low values 0.955 | locus YDR162C, strain NBP2, hits give low values 0.982 | locus YDR195W, strain ref2 0.975 | locus YDR297W, strain sur2, hits give low values 0.991 | locus YDR318W, strain mcm21, hits give low values 0.969 | locus YDR334W, strain swr1, hits give low values 0.976 | locus YDR335W, strain msn5, hits give low values 0.988 | locus YDR363W, strain ESC2, hits give low values 1.02 | locus YDR388W, hits give low values 0.981 | locus YDR392W, strain spt3, hits give low values 0.935 | locus YDR502C, strain sam2, hits give low values 0.987 | locus YEL003W, strain gim4, hits give low values 0.997 | locus YEL037C, strain rad23, hits give low values 0.984 | locus YEL061C, strain CIN8 (second series), hits give low values 0.999 | locus YEL061C, strain CIN8, hits give low values 0.994 | locus YER002W, strain NOP16, hits give low values 0.998 | locus YER015W, strain faa2, hits give low values 0.99 | locus YER016W, strain bim1, hits give low values 0.988 | locus YER110C, hits give low values 0.96 | locus YER111C, strain swi4, hits give low values 1 | locus YER155C, strain BEM2 (second series), hits give low values 1.01 | locus YER155C, strain BEM2, hits give low values 1 | locus YER167W, strain BCK2, hits give low values 0.997 | locus YFR010W, strain ubp6, hits give low values 0.981 | locus YGL078C, strain dbp3, hits give low values 0.982 | locus YGL086W, strain mad1, hits give low values 0.995 | locus YGL167C, strain pmr1, hits give low values 0.998 | locus YGL173C, strain kem1, hits give low values 1 | locus YGL227W, strain vid30, hits give low values 0.996 | locus YGL240W, strain doc1, hits give low values 1.02 | locus YGL248W, strain PDE1, hits give low values 1.01 | locus YGL253W, strain hxk2, hits give low values 0.974 | locus YGR135W, strain pre9, hits give low values 0.974 | locus YGR252W, strain gcn5, hits give low values 0.996 | locus YHR013C, strain ard1, hits give low values 0.994 | locus YHR027C, strain rpn1, hits give low values 1.01 | locus YHR030C, strain SLT2, hits give low values 0.988 and 0.999 | locus YHR079C, strain IRE1 (second series), hits give low values 0.965 | locus YHR079C, strain IRE1, hits give low values 1.02 | locus YHR094C, strain hxt1, hits give low values 0.985 | locus YHR129C, strain ARP1, hits give low values 0.991 | locus YHR142W, strain chs7, hits give low values 0.975 | locus YHR200W, strain rpn10, hits give low values 0.96 | locus YIL066C, strain RNR3, hits give low values 1 | locus YIL073C, strain SPO22, hits give low values 0.922 | locus YIL125W, strain kgd1, hits give low values 0.985 | locus YIR030C, strain dcg1, hits give low values 0.973 | locus YJL092W, strain hpr5, hits give low values 0.984 | locus YJL095W, strain BCK1 (second series), hits give low values 0.993 | locus YJL095W, strain BCK1, hits give low values 1.03 and 0.992 | locus YJL115W, strain asf1, hits give low values 0.984 | locus YJL129C, strain trk1, hits give low values 1.02 | locus YJL134W, strain LCB3, hits give low values 0.99 | locus YJL154C, strain vps35, hits give low values 0.975 | locus YJL164C, strain tpk1, hits give low values 0.965 | locus YJL166W, strain qcr8, hits give low values 1.02 | locus YJL168C, strain set2, hits give low values 0.979 | locus YJL187C, strain SWE1 (second series), hits give low values 1.01 | locus YJL187C, strain SWE1, hits give low values 0.986 | locus YJR043C, strain POL32, hits give low values 0.997 | locus YJR066W, strain TOR1, hits give low values 0.966
